Only some compounds are listed: those with a hit (about 5.4% of all), similar ones and a draw of the others.
PNC inhibitor: inhibitors of perinucleolar compartment assembly | activity change (PNC), negative = inhibition, % at 10 µM | PC3M PTB-GFP, PNC prevalence imaging, 16 h; active compounds read low | hit rate 3.1% among 140,000;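 active = readout at or below -70, meaning at least 70% loss of cells showing the perinucleolar compartment, a nuclear body marking cancer cells; inconclusive = readout between -30 and a set limit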;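 note: plate controls were DMSO wells for no effect and camptothecin positive control wells for full effect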
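Read-out is percentage of cells bearing a perinucleolar compartment, from automated 20x imaging of fixed, Hoechst-stained PC3M PTB-GFP cells. Cells were seeded 4 h, then exposed 16 h to compound (23 nl of library stock) in duplicate plates.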
ALOX12 inhib: inhibitors of human 12-lipoxygenase (ALOX12); P18054; purified 12-hLO, xylenol orange hydroperoxide absorbance; Potency, µM (titrated, usually from 57.1 µM), without a hit: at the highest dose activity change, negative = inhibition, hits mostly inhibitors; hit rate 0.12% among 150,000; AID 1452; note: potency is the fitted concentration of half-maximal effect; nearly all actives have a fitted effect of over 55% in size
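Xylenol orange chromogenic assay: hydroperoxide from 12hLO oxidises Fe(II), giving red-shifted Fe(III)-XO absorbance. Conditions: 150 nM enzyme, 40 uM arachidonic acid, 25 mM Hepes pH 7.0, 0.01% Triton X-100, 30 min, room temperature.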
HPGD inh: inhibitors of human 15-hydroxyprostaglandin dehydrogenase (HPGD); P15428; purified HPGD, NADH fluorescence kinetic, PGE2 substrate; Potency, µM, inactives show at the highest dose activity change, negative = inhibition, hits mostly inhibitors; hit rate 4.3% among 150,000; AID 894; active = well fitted inhibition curve with a large enough effect, not every such curve was filed as active; inconclusive = small, poorly fitted or top-dose-only effect, or another doubt; inactive = no such curve, though single readings can be large or run the other way; note: potency is the fitted concentration of half-maximal effect
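20 nM HPGD preincubated 15 min at room temperature with compound in 50 mM Tris-HCl pH 8, 0.01% Tween 20. Started with 1 mM NAD+ and 30 uM prostaglandin E2; NADH fluorescence (360/450 nm) read 5 times over 30-s intervals, last minus first.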
IMPase Li inh: membrane-permeable IMPase blocker, potentiated with lithium | CHO-M1 cells, IP1 TR-FRET (IP-One), carbachol + lithium | Potency, µM (titrated, usually from 59.4 µM), for inactives: at the highest dose activity, negative = IMPase inhibition, actives largely listed as inhibitors | hit rate 0.35% among 210,000 | AID 1457;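 note: IP1 builds up when IMPase is blocked and the TR-FRET signal falls; potency is the fitted concentration of half-maximal effect; plate controls were basal vehicle for no effect and high inhibitor control for full effect; nearly all actives have a fitted effect of over 50% in size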
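CHO cells stably expressing M1 receptor (2000/well, cultured 16–30 h) treated 30 min at 37C with compound plus low lithium. Cytosolic IP1 by TR-FRET (665/620 ratio and 620 channel) after 10 min lysis; AC50 by Hill fit.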
15-hLO-2 inh: 15-hLO-2 (ALOX15B) enzyme inhibition | hit rate 0.56% among 110,000 | Potency, µM (doses to about 57.1 µM), inactives show at the highest dose activity change, negative = inhibition, most hits filed as inhibitors | O15296 | AID 881 | purified 15hLO-2, xylenol orange hydroperoxide absorbance; note: potency is the fitted concentration of half-maximal effect; nearly all actives have a fitted effect of over 60% in size
Target sequence (O15296 whole entry, looked up): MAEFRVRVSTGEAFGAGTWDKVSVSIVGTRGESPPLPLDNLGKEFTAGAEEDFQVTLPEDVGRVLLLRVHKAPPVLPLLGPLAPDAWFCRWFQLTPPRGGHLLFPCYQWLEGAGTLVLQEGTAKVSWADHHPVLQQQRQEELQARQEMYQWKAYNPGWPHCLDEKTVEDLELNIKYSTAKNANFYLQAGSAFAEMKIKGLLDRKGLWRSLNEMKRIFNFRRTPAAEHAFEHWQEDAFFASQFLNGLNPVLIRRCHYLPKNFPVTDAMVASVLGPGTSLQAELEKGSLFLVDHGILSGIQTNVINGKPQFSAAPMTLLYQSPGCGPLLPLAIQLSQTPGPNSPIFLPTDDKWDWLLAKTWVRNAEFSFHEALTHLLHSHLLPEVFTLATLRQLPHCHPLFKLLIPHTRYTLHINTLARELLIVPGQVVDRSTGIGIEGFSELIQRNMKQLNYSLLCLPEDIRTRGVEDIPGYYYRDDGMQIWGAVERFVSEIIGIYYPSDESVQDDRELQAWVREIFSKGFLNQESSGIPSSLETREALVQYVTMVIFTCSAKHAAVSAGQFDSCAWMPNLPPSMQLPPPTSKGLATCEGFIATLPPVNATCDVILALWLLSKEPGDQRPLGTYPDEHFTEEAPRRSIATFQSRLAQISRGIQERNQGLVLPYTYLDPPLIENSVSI
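Purified human 15hLO-2 (50 nM) preincubated 15 min with compound, then 45 uM arachidonic acid for 90 min at RT in 25 mM Hepes pH 7.5, 0.01% Triton X-100. Hydroperoxide detected by Fe-xylenol orange; 573/405 nm absorbance ratio.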
IMPase inh: cell-permeable inhibitors of inositol monophosphatase (IMPase). P97697. CHO-M1 cells, IP1 accumulation, HTRF TR-FRET ratio. inhibition (IP1 accumulation), % at 46.1 µM. 120,000 tested, under 10 active. AID 901; active = well fitted curve in the direction sought with a large enough effect in the signal ratio, not every such curve was filed as active; inconclusive = small, poorly fitted or top-dose-only effect, or a change in a side signal; inactive = no such curve, though single readings can be large or run the other way; the % refers to the signal ratio;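 note: cells stimulated with carbachol in lithium chloride buffer; plate controls were DMSO basal wells for no effect and reference inhibitor wells for full effect; higher means more IMPase inhibition seen as more IP1 and lower FRET ratio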
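CHO-M1 cells (CHO stably expressing M1 receptor), compound up to 46 uM final, stimulated with carbachol (50 uM as added) in buffer with 50mM LiCl, pH 7.4, 30 min at 37C. Cytosolic IP1 read by TR-FRET; AC50 from Hill fits.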
* hit, by the source's call; u = inconclusive; x = no result given; ! = a repeat was not active; [ ] = dose if it differs, or a comment. Unless noted, calls come from the whole dose curve; as a rule, active = well fitted curve in the direction sought with a large enough effect; inconclusive = small, poorly fitted or top-dose-only effect, or another doubt; inactive = no such curve, though single readings can be large; an effect the other way counts as inactive or inconclusive. Unless noted, % is set by controls: 0 for no effect and ±100 for the full control effect.

SMILES	PNC inhibitor	ALOX12 inhib	HPGD inh	IMPase Li inh	15-hLO-2 inh	IMPase inh
Nc1c(C(=O)NCc2ccco2)sc2nc(N3CCOCC3)c3c(c12)CCCC3	-9	-18%	u	10µM*	-30%	-26
O=C(Nc1nc2ccccc2s1)c1cc(-c2ccco2)nc2ccccc12	4	1%	u	11%	x	4
CCOC(=O)c1ccccc1NC(=O)c1cccc([N+](=O)[O-])c1	x	x	x	-1%	x	x
C/C(=N\NC(=O)c1csc(C)c1C)c1ccc(C)s1	23	-1%	14µM*	-1%	x	x
Cn1c(=O)c2c(nc(N3CCOCC3)n2Cc2ccc(Br)cc2)n(C)c1=O	x	x	x	x	x	-3
CC[C@H](CN(C)C)C(=O)c1ccco1	x	1%[11.4 µM]	-7%	4%	1%[11.4 µM]	x
Cc1nc(N2CCN(C(=O)c3ccco3)CC2)c2c3c(sc2n1)CCCC3	71	2%	16µM*	13%	x	13
C[C@@H](NC(=O)C1(N)CCCC1)C(=O)O	x	1%[11.4 µM]	-5%	4%	-2%[11.4 µM]	x
COc1ccc(CCNC(=S)Nc2ccccc2C)cc1	-6	-5%	-2%	-1%[38.3 µM]	u	-4
O=C(O)/C(Cc1ccc([N+](=O)[O-])cc1)=N/O	x	-4%[11.4 µM]	-7%	3%	-6%[11.4 µM]	x
COc1ccc(-c2nc3c(c4c2C[C@H](c2ccccc2)OC4)CN(C(=O)Cc2cccs2)CC3)c(C)c1	x	-3%[11.4 µM]	-4%	14%	x	x
COc1ccc(N=c2ssnc2Cl)cc1	5	u	2.8µM*	2%	x	8
CCNc1ncc2nc(-c3cc(F)cc(F)c3)c(=O)n(CCC#N)c2n1	x	x	x	-22%	-9%	x
Cn1c(=O)[nH]c(=O)c2c1nc(SCCN1CCOCC1)n2Cc1ccccc1	u	-5%	-22%	24%[38.3 µM]	-2%	0
O=C(CSCc1ccc(Cl)cc1)c1ccco1	3	-7%	22µM*	-7%[38.3 µM]	-23%	-7
CCOc1ccc(S(=O)(=O)N(C(=O)c2ccncc2)c2ccc3oc(C)c(C(=O)OC)c3c2)cc1	x	x	x	x	x	13
N#Cc1c(N)sc2c1CCCCCC2	16	-10%	x	x	u	7
CC(C)(C)c1ccc(-c2nnc3sc(-c4ccccn4)nn23)cc1	28	7%	28µM*	17%[38.3 µM]	15%	-1
CC(C)OC(=O)Cn1nnc2c(cnn2-c2ccccc2)c1=O	-100*	-2%	-14%	7%	x	12
Cc1nn(-c2ccccc2)c2sc(C(=O)Nc3cccc(Br)c3)cc12	x	x	x	x	x	1
CCC(Oc1ccccc1F)C(=O)Nc1c(C(=O)c2ccccc2)oc2ccccc12 (centres undefined)	x	x	x	x	x	2
C=CCOc1ccc(/C(O)=C2\C(=O)C(=O)N(CCOC)C2c2cccnc2)cc1 (centres undefined)	26	-2%	-17%	10µM*	3%	-19
Cc1ccc(S(=O)(=O)NNC(=O)c2ccncc2)cc1	32	1%	-2%	-4%	x	-11
N[C@H](C(=O)O)C1C(C(=O)O)C1C(=O)O (some centres undefined)	x	x	x	-8%	x	x
CCCc1n[nH]c2c1/C(=N/O)CC(c1ccccc1)C2 (centres undefined)	u	2%	7.1µM*	8%	16%	0
SMILES	PNC inhibitor	ALOX12 inhib	HPGD inh	IMPase Li inh	15-hLO-2 inh	IMPase inh
O=C(O)c1cnc(-c2ccccc2)nc1Sc1ccccc1	67	6%	14µM*	4%[38.3 µM]	x	8
N=c1n(CC(=O)c2ccc([N+](=O)[O-])cc2)c2ccccc2n1Cc1ccccc1Cl	-88*	0%	-6%	1%	x	x
COC(=O)C1=C(C(=O)OC)N2C=CC=CC2(C)C(C(=O)OC)=C1C(=O)OC (centres undefined)	u	-20%	35µM*	-12%	x	x
C=C(C)COc1ccc(-c2ncncc2Oc2ccc(OC)cc2)c(O)c1	15	-20%	18µM*	37%[38.3 µM]	29%	u
O=C(CSc1ccccc1C(=O)NCc1ccccc1)NC1CCCCCCC1	45	-3%	20µM*	25%	x	u
CCN(CC)c1ccc(/C=N/Nc2ccc(C)cc2)c(O)c1	-12	-11%	32µM*	3%	x	-6
O=C1Nc2ccccc2C(=O)C1(Cl)Cc1ccccc1 (centres undefined)	36	-15%	7.1µM*	6%[38.3 µM]	25%	-2
CCCCC(NS(=O)(=O)c1ccc(OC)cc1)C(=O)O (centres undefined)	-100*	-5%	-8%	-26%[38.3 µM]	6%	0
COC(=O)c1ccccc1NC(=O)c1cc2nc(-c3ccc(OC)cc3)cc(C(F)(F)F)n2n1	x	x	x	x	x	-4
Nc1ccnc(C(F)(F)F)c1C(=O)c1ccccc1	-82*	-6%	-9%	-11%[38.3 µM]	1%	10
Cc1ccc(-n2[nH]c(C)c(C=Nc3ccc4[nH]c(=O)[nH]c4c3)c2=O)cc1	60	-3%	-17%	11%	x	x
O=C(CN1CCOc2ccccc21)NCc1ccco1	-106*	-10%	-27%	25%[38.3 µM]	-20%	1
O=C(c1cn(-c2ccccc2)nc1-c1ccc(Br)cc1)N1CCOCC1	-114*	-2%	-6%	-2%	x	x
CC(NC(=O)C1CCCO1)c1ccccc1 (centres undefined)	-24	5%	18µM*	6%[38.3 µM]	2%	-6
Cc1noc(C)c1-c1ccc2ncnc(N(C)Cc3ccco3)c2c1	x	2%	13µM*	-8%	4%	x
Clc1nssc1=Nc1ccccc1	x	x	x	-4%	x	x
CC(=O)SC1CC2=CC(=O)CC[C@@]2(C)C2CC[C@@]3(C)[C@@H](CC[C@@]34CCC(=O)O4)C12 (some centres undefined)	x	-1%	-3%	5%	0%	x
COc1ccccc1C(=O)NCc1ccccc1	-114*	-9%	11µM*	10%	x	7
CCOC(=O)CCCSc1nc2sc3c(c2c(=O)[nH]1)CCC3	-7	2%	3.5µM*	6%[38.3 µM]	0%	-7
O=C(c1cc2ccccc2c(=O)o1)N1CCCCCC1	3	15%	18µM*	6%	x	x

Source: PubChem
